The results in this text go back to PubChem BioAssay (Tox21).

Records with an inconclusive call do not appear. A call without a number means that no potency is given here. A number with no mark means an inactive call. Calls of active or inactive are those of the source. Unless noted, the call rests on the fitted dose curve; in most records, active means well fitted curve in the direction sought with a large enough effect in the repeat runs; inconclusive means weak or mixed curves; inactive means no such curve, though single readings can be large; an effect the other way counts as inactive or inconclusive.
Further: nearly all actives have a fitted effect of over 50% in size.

Tested on in the first experiment: not listed separately
Kind of experiment: qHTS assay to identify small molecule agonists of the endoplasmic reticulum stress response signaling pathway - cell viability counter screen (AID 1159517; calls by dose curve;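 further: HeLa cells carrying an ER stress response element beta-lactamase reporter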). The conditions noted are these: ESRE-bla HeLa viability, CellTiter-Glo luminescence, 5 h; series mostly up to 61 µM. The procedure, abridged: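 CellTiter-Glo was added to wells already read for beta-lactamase FRET, and luminescence was recorded 30 min later. Cells: ESRE-bla HeLa, 1,500 per well, compound exposure 5 hr at 37 C.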
For orientation: Quantitative high-throughput screening tests each substance at several concentrations.
On to `CC(COc1ccc(C(C)(C)C)cc1)OS(=O)OCCCl` (stereo not given), for which the result was inactive.
As for `Cc1ccc(Nc2nccc(N(C)c3ccc4c(C)n(C)nc4c3)n2)cc1S(N)(=O)=O`, the result was inactive.
Regarding `CN(C)CCOC1=Cc2ccccc2Sc2ccc(Cl)cc21`, the call was inactive.
The same measure, in the same setting: the result for `CCOCCn1c(C2CCN(CCc3ccc(C(C)(C)C(=O)O)cc3)CC2)nc2ccccc21` reads “inactive”; that for `CCCC(=O)O[C@]1(C(=O)COC(=O)CC)CC[C@H]2[C@@H]3CCC4=CC(=O)CC[C@]4(C)[C@H]3[C@@H](O)C[C@@]21C`, “inactive”; that for `O=C(O)c1ccccc1NCCc1ccccc1`, “inactive”.
The same measure, in the same setting: the same measure for `CCC(C)(C)C1CCC(O)CC1` (stereo not given): “inactive”; for `COC(=O)CC(=O)C(C)(C)C`: “inactive”.
Same read-out and setting: the same measure for `Fc1ccccc1[C@@H](F)COC1CCC(Nc2ncnc3[nH]ncc23)CC1` (stereo not given in full): “inactive”.
Take `CCNC(=O)N1CCN(CCCC(c2ccc(F)cc2)c2ccc(F)cc2)CC1`: the outcome was inactive.
Same read-out and setting: the same measure for `O=C(Nc1ccccc1)Nc1ccccc1`: “inactive”.
The same measure, in the same setting: the result for `CCOC(=O)N1CCC(n2c(=O)[nH]c3cc(Cl)ccc32)CC1` reads “inactive”; that for `CCn1cc(C(=O)O)c(=O)c2cc(F)c(N3CCNCC3)nc21`, “inactive”.
As for `CC(=O)OCC(=O)[C@@]12OC(C)(C)O[C@@H]1C[C@H]1[C@@H]3C[C@H](F)C4=CC(=O)C=C[C@]4(C)[C@@]3(F)[C@@H](O)C[C@@]12C`, the outcome was inactive.
Regarding `CCCCC1C(=O)N(c2ccccc2)N(c2ccc(O)cc2)C1=O` (stereo not given), the result was inactive.
Same read-out and setting: the same measure for `CN(C)C(=O)Nc1ccc(Oc2ccc(Cl)cc2)cc1`: “inactive”.
The same measure, in the same setting: the result for `CC[C@H](NC(=O)c1cc(F)ccc1NS(=O)(=O)c1cccc2cccnc12)c1ccccc1` reads “inactive”.
Still for that read-out and setting: the result for `Nc1ccc(Cl)cc1[N+](=O)[O-]` reads “inactive”.
Turning to `Brc1cc(-c2ccc(Br)c(Br)c2Br)cc(Br)c1Br`, the result was inactive.
On the same count and under the same terms, the result for `O=C(O)C(Cc1cc(I)c(O)c(I)c1)c1ccccc1` (stereo not given) reads “inactive”; that for `CC(C)(C)C(=O)C(Oc1ccc(Cl)cc1)n1ccnc1` (stereo not given), “inactive”; that for `C=CCOC(=O)/C=C\C(=O)OCC=C`, “inactive”.
The same measure, in the same setting: the result for `NC(=O)N(O)[C@@H]1C=C[C@H](Oc2cccc(Oc3ccc(F)cc3)c2)C1` reads “inactive”.
On the same count and under the same terms, the same measure for `CCC(C(=O)OCCN(CC)CC)c1ccccc1` (stereo not given): “inactive”; for `COc1ccc(CCC(=O)c2c(O)cc(O[C@@H]3O[C@H](CO)[C@@H](O)[C@H](O)[C@H]3O[C@@H]3O[C@@H](C)[C@H](O)[C@@H](O)[C@H]3O)cc2O)cc1O`: “inactive”; for `CCCCN(CCCC)C(=S)SSC(=S)N(CCCC)CCCC`: “inactive”.
`CC(CCO)CCc1ccccc1` (stereo not given): the compound was classed as inactive.
For the compound `COC(=O)c1cc(Cl)ccc1NS(=O)(=O)C(F)(F)F`, the call was inactive.
On the same count and under the same terms, the result for `O=C(C(=O)c1ccccc1)c1ccccc1` reads “inactive”; that for `CCCCC/C(=C\c1ccccc1)CO`, “inactive”; that for `N#C/C(=C1\SCC(c2ccccc2Cl)S1)n1ccnc1` (stereo not given), “inactive”.

Tested on in another experiment: not listed separately
In words: qHTS assay to identify small molecule antagonists of the retinoid-related orphan receptor gamma (ROR-gamma) signaling pathway - cell viability counter screen (AID 1159520). The conditions noted are these: Tet-on RORgamma CHO cells viability, ATP luminescence, 16 h; series mostly up to 92.4 µM. In outline:
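Tet-on ROR gamma CHO cells (1,000/well) were plated 4 hr, given compounds in DMSO for 2 hr at 37 C, then induced with 1 uM final doxycycline for 16 hr. Viability was read as ATP by CellTiter-Glo luminescence after 30 min.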
With `Cc1ccc(Nc2nccc(N(C)c3ccc4c(C)n(C)nc4c3)n2)cc1S(N)(=O)=O`, the Potency entry is “inactive”.
The same measure, in the same setting: the same measure for `CN(C)CCOC1=Cc2ccccc2Sc2ccc(Cl)cc21`: “inactive”; for `CCOCCn1c(C2CCN(CCc3ccc(C(C)(C)C(=O)O)cc3)CC2)nc2ccccc21`: “inactive”.
On to `CCCC(=O)O[C@]1(C(=O)COC(=O)CC)CC[C@H]2[C@@H]3CCC4=CC(=O)CC[C@]4(C)[C@H]3[C@@H](O)C[C@@]21C`, for which the activity, negative = cytotoxicity is 0.636% [at 19 µM].
`Oc1ccc(Nc2ccccc2)cc1`: the Potency result was “inactive”.
Still for that read-out and setting: the result for `O=C(O)c1ccccc1NCCc1ccccc1` reads “inactive”; that for `CCC(C)(C)C1CCC(O)CC1` (stereo not given), “inactive”; that for `O=C(N[C@@H](c1ccccc1)[C@@H]1CCCCN1)c1cccc(C(F)(F)F)c1Cl`, “inactive”.
On the same count and under the same terms, the same measure for `CC(=O)[C@H]1CC[C@H]2[C@@H]3C[C@H](C)C4=CC(=O)CC[C@]4(C)[C@H]3[C@@H](O)C[C@]12C`: “inactive”.
Same read-out and setting: the same measure for `CCNC(=O)N1CCN(CCCC(c2ccc(F)cc2)c2ccc(F)cc2)CC1`: “inactive”; for `CCOC(=O)N1CCC(n2c(=O)[nH]c3cc(Cl)ccc32)CC1`: “inactive”.
For the compound `CCn1cc(C(=O)O)c(=O)c2cc(F)c(N3CCNCC3)nc21`, the Potency result is “inactive”.
Still for that read-out and setting: the same measure for `Nc1ccc(Cl)cc1[N+](=O)[O-]`: “inactive”.
On the same count and under the same terms, the same measure for `Brc1cc(-c2ccc(Br)c(Br)c2Br)cc(Br)c1Br`: “inactive”; for `O=C(O)C(Cc1cc(I)c(O)c(I)c1)c1ccccc1` (stereo not given): “inactive”.
Still for that read-out and setting: the same measure for `CC(C)(C)C(=O)C(Oc1ccc(Cl)cc1)n1ccnc1` (stereo not given): “inactive”; for `C=CCOC(=O)/C=C\C(=O)OCC=C`: “inactive”; for `CCC(C(=O)OCCN(CC)CC)c1ccccc1` (stereo not given): “inactive”.
`COC(=O)c1cc(S(N)(=O)=O)ccc1OC`: the Potency result is “inactive”.
Regarding `CC(CCO)CCc1ccccc1` (stereo not given), the Potency entry was “inactive”.
Still for that read-out and setting: the same measure for `O=C(C(=O)c1ccccc1)c1ccccc1`: “inactive”; for `Cc1oncc1C(=O)Nc1ccc(C(F)(F)F)cc1`: “inactive”.
Same read-out and setting: the same measure for `C[Si]1(C)O[Si](C)(C)O[Si](C)(C)O1`: “inactive”.

A further experiment has as its target Nuclear receptor ROR-gamma (Homo sapiens) (UniProt P51449). Kind of experiment: qHTS assay to identify small molecule antagonists of the retinoid-related orphan receptor gamma (ROR-gamma) signaling pathway (AID 1159521; further: potency means the concentration at half of the fitted maximal effect). The conditions noted are these: Tet-on RORgamma CHO cells, RORE-luciferase, 16 h; series mostly up to 92.4 µM. In outline:
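RORγ antagonism is scored from reduced reporter luminescence in Tet-on CHO cells. Induction used 1 uM final doxycycline hyclate for 16 h at 37 C, following a 2 h compound exposure.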
Take `CC(COc1ccc(C(C)(C)C)cc1)OS(=O)OCCCl` (stereo not given): the Potency is 24.5 µM (active).
Same read-out and setting: the result for `Fc1ccccc1[C@@H](F)COC1CCC(Nc2ncnc3[nH]ncc23)CC1` (stereo not given in full) reads 12.2 µM (active); that for `O=C(Nc1ccccc1)Nc1ccccc1`, “inactive”; that for `c1cc[c]([Bi]([c]2ccccc2)[c]2ccccc2)cc1`, 30.6 µM (active).
Regarding `CC[C@H](NC(=O)c1cc(F)ccc1NS(=O)(=O)c1cccc2cccnc12)c1ccccc1`, the Potency is 10.3 µM (active).
Same read-out and setting: the result for `NC(=O)N(O)[C@@H]1C=C[C@H](Oc2cccc(Oc3ccc(F)cc3)c2)C1` reads “inactive”; that for `COC(=O)c1cc(S(N)(=O)=O)ccc1OC`, “inactive”.
The same measure, in the same setting: the result for `COC(=O)c1cc(Cl)ccc1NS(=O)(=O)C(F)(F)F` reads “inactive”; that for `Cc1oncc1C(=O)Nc1ccc(C(F)(F)F)cc1`, “inactive”.
Turning to `C[Si]1(C)O[Si](C)(C)O[Si](C)(C)O1`, the Potency result was “inactive”.
The same measure, in the same setting: the result for `CCCCC/C(=C\c1ccccc1)CO` reads “inactive”.
